Data reported in PubChem BioAssay (EPA / NIEHS).
Some structures have more than one record in an assay (separate samples or runs), and their calls can disagree. Calls of active or inactive are those of the source. Rule for the calls: active = hit-call score of the fitted dose curve at least 0.9, where 1 is the maximum; inactive = score below 0.9.

experiment: APR_HepG2_MitoMass_72hr: Apredica 72-hour HepG2 Assay for Mitochondrial Mass (AID 2282924); details: high-content imaging, actives raise or lower the signal;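 note: MitoTracker Red CMXRos stain intensity per cell imaged as mitochondrial mass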
Experimental: APR_HepG2_72hr is a cell-based, multiplexed-readout assay that uses HepG2, a human liver cell line, with measurements taken at 72 hours after chemical dosing in a 384-well plate.APR_HepG2_MitoMass_72hr is one of 10 assay component(s) measured or calculated from the APR_HepG2_72hr assay. It is designed to make measurements of cell phenotype, a form of morphology reporter, as detected with fluorescence intensity signals by HCS Fluorescent Imaging technology.Data from the assay component APR_HepG2_MitoMass_72hr was analyzed into 1 assay endpoint. This assay endpoint, APR_HepG2_MitoMass_72hr, was analyzed with bidirectional fitting relative to DMSO as the negative control and baseline of activity. Using a type of morphology reporter, gain or loss-of-signal activity can be used to understand changes in the signaling. Furthermore, this assay endpoint can be referred to as a primary readout, because this assay has produced multiple assay endpoints where this one serves a signaling function. To generalize the intended target to other relatable targets, this assay endpoint is annotated to the cell morphology intended target family, where the subfamily is organelle conformation.
Cells were treated with dimethyl sulfoxide (DMSO) as a solvent control at a final concentration of 0.5% v/v or with compounds in DMSO with a resulting final DMSO concentration of 0.5% v/v. Compound treatment was done at concentrations of 0.39, 0.78, 1.56, 3.12, 6.24, 12.5, 25, 50, 100, and 200 uM in duplicate on each plate. Cells were treated with compounds for 1, 24, or 72 hr. Carbonyl […] m-chloro-phenylhydrazone (CCCP) and taxol were used as positive controls for mitochondrial function and cytoskeletal stability, respectively; DMSO served as the negative control for this experiment. Cells were fixed by the direct addition of 50 uL formaldehyde in Hank's Balanced Salt Solution (HBSS) to a final concentration of 3.7%. After incubation in the fixation medium for 30 min at room temperature (293-298 K), cells were rinsed twice with HBSS and treated with cell permeabilization buffer (16 uL of 0.5% Triton X-100) for 10 min at room temperature (293-298 K) before labeling. For mitochondrial membrane potential and mitochondrial measurements, pre-fixed cells were incubated with 50 uL of MitoTracker Red CMXRos (Invitrogen) at a concentration of 250 nM for 30 min before fixation. In the remaining cases, post-fixed cells were labeled by incubation with a multiplexed mixture of primary antibodies in HBSS for 60 min at room temperature (293-298 K) to detect immunoreactivity of c-Jun (1:500), phospho-histone H3 (1:100), phospho-histone H2A.x (1:200), p53 (1:400), alpha-tubulin (1:200) and Hoechst 33342 (2 ug/mL). Cells were labeled for multiplexed imaging on two separate plates: a) Hoechst 33342, MitoTracker Red, phospho-histone H3, and alpha-tubulin, and b) Hoechst 33342, phospho-histone H2A.x, and c-Jun. A final rinse with HBSS (50 uL) was performed before analysis. The primary and secondary antibodies for the proteins were phospho-histone H3 (rabbit anti-phospho-histone H3 and FITC-donkey anti-rabbit IgG), phospho-histone H2A.x (mouse anti-phospho-histone H2A.x and FITC-donkey anti-mouse IgG), c-Jun (rabbit anti-phospho-c-Jun and Cy3-donkey anti-rabbit IgG), p53 (sheep anti-p53 and Cy5-donkey anti-sheep IgG), alpha-tubulin (mouse anti-alpha-tubulin and Cy5-donkey anti-mouse IgG). These antibodies are available as the CellCiphr HepG2 assay kit (Millipore).Digital images of each well were captured using a Cellomics ArrayScan VTI (Thermo Scientific Cellomics) (0.8 NA objective, 0.63x optical coupler, and XF-93 filter set) at 20x magnification. The images were acquired using the autofocus feature of the ArrayScan instrument, which entails the following steps. First, the camera focuses on channel 1 (Hoechst 33342), where nuclei are identified. Second, a Z offset of 1 um is used for capturing mitochondria (MitoTracker Red). […]

SMILES | outcome | AC50
C[C@@H]1C[C@@H]([C@H](O)CC2CC(=O)NC(=O)C2)C(=O)[C@@H](C)C1 | inactive | –
CC(C)(OO)c1ccccc1 | inactive | –
O=C(O)C(F)(F)C(F)(F)C(F)(F)C(F)(F)C(F)(F)C(F)(F)C(F)(F)C(F)(F)C(F)(F)C(F)(F)F | – | 72.9 µM (active)
COc1cc(-c2ccc(N)c(OC)c2)ccc1N | inactive | –
CCC(C)(C)c1ccc(O)c(C(C)(C)CC)c1 | – | 82.5 µM (active)
O=C(O)C(Cl)(Cl)Cl | inactive | 162 µM (active)
CC(C)(C)c1cc(O)ccc1O | – | 108 µM (active)
Cc1ccccc1N | inactive | –
NC(=O)O | inactive | –
CCCCCCCCc1ccc(O)cc1 | – | 95 µM (active)
CCN1CCC2(CC1)COc1cc3c(cc12)N(C(=O)c1ccc(-c2ccc(-c4nnc(C)o4)cc2C)cc1)CC3 | – | 44.7 µM (active)
C=C(C)C(=O)[O][Sn]([CH2]CCC)([CH2]CCC)[CH2]CCC | – | 0.395 µM (active)
Cn1sc(Cl)cc1=O | – | 163 µM (active)
C[C@]12CCC(=O)C[C@@H]1CC[C@@H]1[C@@H]2CC[C@]2(C)[C@@H](O)CC[C@@H]12 | inactive | –
CN(C)N=O | inactive | –
C=CC(=O)OCCCCCC(C)C | inactive | –
Oc1cccc2cccnc12 | – | 3.1 µM (active)
CC(C)(C)CC(C)(C)c1ccc(O)cc1 | inactive | –
CCC(=O)C(CC(C)N(C)C)(c1ccccc1)c1ccccc1 (centres undefined) | inactive | –
CC(C)(c1ccccc1)c1ccc(O)c(C(C)(C)c2ccccc2)c1 | – | 30.1 µM (active)
CC(=O)[O][Hg][c]1ccccc1 | – | 83.5 µM (active)
ClC1(Cl)C2(Cl)C3(Cl)C4(Cl)C(Cl)(Cl)C5(Cl)C3(Cl)C1(Cl)C5(Cl)C24Cl (centres undefined) | inactive | –
O=c1[nH]c(=O)[nH]c(=O)[nH]1 | inactive | –
O=C1C2(Cl)C3(Cl)C4(Cl)C(Cl)(Cl)C5(Cl)C3(Cl)C1(Cl)C5(Cl)C24Cl (centres undefined) | inactive | –
O=C(O)C(F)(F)C(F)(F)C(F)(F)C(F)(F)C(F)(F)C(F)(F)F | – | 13 µM (active)
ClCC(Cl)CCl | inactive | –
CC12CC1(C)C(=O)N(c1cc(Cl)cc(Cl)c1)C2=O (centres undefined) | inactive | –
O=C(Nc1ccc2[nH]ccc2c1)c1cc2cc(F)ccc2n1Cc1cccc(F)c1 | – | 26.9 µM (active)
